An excerpt weighted towards active compounds, which were near 3.8% of everything screened.
697 NFkB inh – inhibitors of PMA/ionomycin-induced NF-kB reporter, 697 cells, primary screen, B-cell NF-kB inhibitor project, cell-based, luminescence, uHTS | 697 B-cell NF-kB luciferase reporter, 16 h | inhibition, % at 4 µM | 0.33% of 330,000 active; in the data active = inhibition above about 35%
Mdm2 MdmX PPI – inhibitors of human Mdm2-MdmX association, primary screen, cell-based, luminescence, split luciferase, SaOS-2, uHTS; 3% of 330,000 active; SaOS-2 split-luciferase Mdm2/MdmX complementation; Protein Mdm4 (Homo sapiens) + E3 ubiquitin-protein ligase Mdm2 (Homo sapiens), …; AID 485346, 2010; inhibition, % at 8 µM;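 active = inhibition of at least 50% at 8 µM in the primary screen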
Target sequence (O15151 whole entry, looked up): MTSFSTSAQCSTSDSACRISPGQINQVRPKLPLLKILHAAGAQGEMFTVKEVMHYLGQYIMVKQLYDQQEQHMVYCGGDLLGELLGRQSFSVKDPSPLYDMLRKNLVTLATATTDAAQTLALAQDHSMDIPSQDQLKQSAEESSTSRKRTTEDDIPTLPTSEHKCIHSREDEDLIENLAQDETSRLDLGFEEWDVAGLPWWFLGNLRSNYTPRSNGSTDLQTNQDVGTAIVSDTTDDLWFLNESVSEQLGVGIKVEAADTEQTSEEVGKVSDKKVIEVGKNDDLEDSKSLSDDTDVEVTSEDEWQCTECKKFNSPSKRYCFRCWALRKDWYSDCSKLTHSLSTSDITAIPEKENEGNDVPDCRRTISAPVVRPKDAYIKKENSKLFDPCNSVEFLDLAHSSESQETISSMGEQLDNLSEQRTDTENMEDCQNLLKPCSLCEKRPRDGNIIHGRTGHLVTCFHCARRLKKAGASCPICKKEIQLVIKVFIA
Target sequence (Q00987 whole entry, looked up): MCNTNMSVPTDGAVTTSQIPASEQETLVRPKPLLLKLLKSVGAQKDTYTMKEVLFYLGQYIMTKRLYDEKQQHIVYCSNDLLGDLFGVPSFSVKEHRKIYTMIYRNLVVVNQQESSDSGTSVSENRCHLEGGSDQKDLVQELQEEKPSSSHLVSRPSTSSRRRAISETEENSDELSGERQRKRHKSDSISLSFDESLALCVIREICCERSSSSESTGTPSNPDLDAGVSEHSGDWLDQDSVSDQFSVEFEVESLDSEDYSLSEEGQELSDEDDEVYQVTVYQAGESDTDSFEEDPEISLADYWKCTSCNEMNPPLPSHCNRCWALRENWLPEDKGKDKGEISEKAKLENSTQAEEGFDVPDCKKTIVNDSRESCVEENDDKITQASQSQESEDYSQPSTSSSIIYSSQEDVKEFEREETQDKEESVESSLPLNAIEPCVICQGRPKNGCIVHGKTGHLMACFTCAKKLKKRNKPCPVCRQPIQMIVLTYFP
Shn3 inh set2 – reduction of Shn3 3'UTR firefly luciferase signal, primary screen, Schnurri-3 inhibitor project, cell-based, Clone20 osteoblasts, set 2 | Clone20 osteoblast Shn3 3'UTR firefly luciferase, 24 h | inhibition, % at 12.5 µM | 0.52% of 360,000 active;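 active = mean inhibition of at least 75% with every replicate also reaching 75%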;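 note: 0% = median of neutral control wells and 100% = pilot-screen positive control compound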
Jurkat NFkB inh – inhibitors of induced NF-kB luciferase reporter, primary screen, TCR NF-kB activation inhibitor project, cell-based, luminescence, uHTS | inhibition, % at 4 µM | Jurkat, PMA/ionomycin-induced NF-kB luciferase reporter | 0.53% of 330,000 active | AID 435003, 2010; in the data active = inhibition above about 50%
Gli-Sufu block – Gli-Sufu pathway antagonists, primary screen, luciferase luminescence, Sufu-KO-LIGHT cells, uHTS | Sufu-KO-LIGHT fibroblasts, Gli luciferase reporter luminescence | inhibition, % at 5 µM | 0.74% of 340,000 active | AID 588413, 2011;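 active = inhibition above about 55%, limit read from the data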;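 note: 0% = DMSO-treated cells and 100% = wells with medium but no cells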
Jurkat NFkB conf – PMA/ionomycin-induced NF-kB reporter inhibitors, Jurkat retest, confirmation, T-cell NF-kB inhibitor project, cell-based, luminescence, single concentration | 27% of 2,700 active | Jurkat NF-kB luciferase, 16 h | inhibition, % at 4 µM | AID 435020, 2010 | shares compounds with Jurkat NFkB inh;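 active = inhibition reaching about 45% at 4 µM in either replicate, limit read from the data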;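 note: plate controls were PMA/ionomycin stimulated DMSO wells for no effect and unstimulated DMSO wells for full effect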
697 NFkB conf – PMA/ionomycin-induced NF-kB reporter inhibitors, 697 retest, confirmation, B-cell NF-kB inhibitor project, cell-based, luminescence, single concentration; AID 449746, 2010; inhibition, % at 4 µM; 35% of 2,000 active; 697 B-cell NF-kB luciferase, 16 h; shares compounds with 697 NFkB inh; in the data active = inhibition mostly above about 28%, no sharp cut-off; inactive = mostly below about 22%
Mdm2 MdmX conf – Mdm2-MdmX complex disruptors, retested hits, confirmation, luminescence, single concentration; inhibition, % at 8 µM; AID 489028, 2010; 55% of 10,000 active; shares compounds with Mdm2 MdmX PPI; Mdm2-MdmX binding, luminescent assay; in the data active = inhibition above about 40%
Full FLuc ctr – full-length luciferase signal inhibition, confirmation, counter-screen for Mdm2/MdmX interaction inhibitor project, cell-based, single concentration, SaOS-2 | shares compounds with Mdm2 MdmX PPI | SaOS-2 full-length luciferase counterscreen, luminescence | inhibition, % at 8 µM | 77% of 6,200 active | AID 504607, 2011;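 active = mean inhibition at 8 µM reaching about 37%, which flags the compound as non-specific, limit read from the data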;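 note: p53-null SaOS-2 cells with luciferase driven by a doxycycline-inducible promoter; compound on cells about two nights before reading with doxycycline added after day one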
Starred values were filed as active, the others as inactive; ? = inconclusive; · = not tested or not shown.

SMILES	697 NFkB inh	Mdm2 MdmX PPI	Shn3 inh set2	Jurkat NFkB inh	Gli-Sufu block	Jurkat NFkB conf	Mdm2 MdmX conf	Full FLuc ctr	others
Cc1ccc(NC(=O)/C=C/C(=O)O)c(NC(=O)c2ccccc2)c1	-9.0	7.1	-2.7	1.2	-2.5	·	·	·
C[C@@]12C(=O)Nc3ccc(F)cc3C(=O)N1[C@H]1c3cc(Br)ccc3OC[C@@H]1[C@@H]2c1ccccc1	-23.3	37.4	-29.0	17.7	-0.8	·	·	·
CCC(C)Sc1cccc(-c2nc3cnccn3c2NC2CCCCC2)c1 (centres undefined)	-36.8	19.0	49.2	-11.0	-5.1	·	·	·
CCOC(=O)c1c(C)[nH]c(C)c1C(=O)COC(=O)/C=C/c1ccc(OC)cc1	-39.5	69.2*	20.4	50.9*	-6.3	17.1	77.1*	53.1*
O=C(NC(=S)Nc1cccc(Cl)c1N1CCCCC1)c1ccc2c(c1)OCCO2	-28.9	61.4*	21.8	50.3*	-2.7	2.1	63.0*	56.7*
CCOc1cc(CNc2ccc3c(c2)OCCO3)cc(Br)c1OC	2.7	75.7*	50.6	58.7*	0.4	14.7	73.0*	65.5*
C=C1C(O)[C@@H]2O[C@]3(CC[C@H](/C=C/C(C)[C@@H]4CC(C)=CC5(O[C@H](C[C@@](C)(O)CO)CCC5O)O4)O3)CC[C@H]2O[C@@H]1C(O)CC(C)[C@H]1OC2(CCCCO2)CCC1C (some centres undefined)	-405.5	87.7*	·	91.7*	63.5*	77.8*	89.8*	33.4	697 NFkB conf=-170.3
COc1ccc(N2CCN(CCNC(=O)c3ccc4nc5ccccc5c(=O)n4c3)CC2)cc1	-9.1	-16.2	-7.7	-14.2	6.4	·	·	·
COc1cccc2c1C(=O)c1c(O)c3c(c(O)c1C2=O)C[C@@](O)(C(=O)CO)C[C@@H]3O[C@H]1C[C@H](N)[C@@H](O)[C@H](C)O1	86.5*	94.2*	82.8	94.0*	67.9*	89.9*	99.5*	4.0	697 NFkB conf=92.2*
COc1cc(C2=NOC(C(=O)NCc3ccco3)C2)cc(OC)c1OC (centres undefined)	-9.3	63.8*	1.9	65.5*	-1.2	5.7	57.5*	72.5*
CN(Cc1ccccc1)C1=CC(=[N+]2CCCCC2)CC(C)(C)C1	12.0	72.1*	84.7	69.4*	85.3*	66.2*	66.7*	39.3*
CCCOCCOC(=O)c1[nH]c2c(c1C)C(=O)CC(c1cc(OC)ccc1OC)C2 (centres undefined)	-45.6	59.4*	28.8	71.7*	5.6	35.3	52.1*	83.2*
O=C1O/C(=C/c2ccccc2)c2ccccc21	-19.0	18.0	-43.3	-0.6	-15.7	·	·	·
O=C(NCCc1ccccc1F)c1ccc2c(c1)OCCO2	55.4*	89.5*	?	76.3*	69.0*	81.8*	92.0*	49.5*	697 NFkB conf=39.2*
CCCCc1ccc(N/C(N)=N/c2nc(C)cc(C)n2)cc1	-40.0	65.9*	70.8	75.4*	50.1	30.4	32.8	·
CC(O)CNCCNCc1c(OCc2ccccc2)ccc2ccccc12 (centres undefined)	8.1	31.1	18.4	-10.7	-5.0	·	·	·
FC(F)(F)c1ccc(C2[C@H]3CN(Cc4cccnc4)[C@H](c4ccccc4)C34CC2(c2cccnc2)C4)cc1 (some centres undefined)	14.5	44.5	11.6	8.9	-4.8	·	·	·
COc1ccccc1C1=NOC(COc2ccc3c(C)cc(=O)oc3c2)C1 (centres undefined)	-3.7	58.3*	·	67.0*	44.7	39.2	57.6*	88.2*
COCC(C)n1c(C)cc(C(=O)COC(=O)c2n[nH]c3ccccc23)c1C (centres undefined)	-123.9	20.7	7.8	-66.1	3.5	·	·	·
COc1ccc(C(=O)Nc2nc3ccccc3s2)c(OC)c1	68.8*	100.3*	92.8*	84.6*	87.8*	91.1*	98.6*	52.1*	697 NFkB conf=60.0*
Cc1noc(C)c1CSc1nc2ccccc2c(=O)n1-c1ccccc1	-5.6	66.7*	7.4	54.4*	19.7	45.1	63.1*	67.0*
Clc1ccc(CN2C3=NCCN3c3ccccc32)cc1Cl	-12.2	22.6	28.0	-6.2	10.9	·	·	·
COc1ccc(-c2cnc(C(O)c3ccc(C(C)(C)C)cc3)[nH]2)cc1 (centres undefined)	·	·	13.9	·	·	·	·	·
COc1ccccc1C(=O)Nc1nc2ccccc2s1	2.2	93.2*	79.8	61.7*	67.4*	71.1*	90.0*	31.7
Cc1ccc(C(=O)n2c3ccccc3c3ccccc32)cc1	-42.2	51.0*	15.5	54.3*	-10.5	15.3	55.0*	53.4*
SMILES	697 NFkB inh	Mdm2 MdmX PPI	Shn3 inh set2	Jurkat NFkB inh	Gli-Sufu block	Jurkat NFkB conf	Mdm2 MdmX conf	Full FLuc ctr	others
COc1ccc(OC)c(C2CC(=O)c3c([nH]c(C(=O)OC(C)C)c3C)C2)c1 (centres undefined)	-19.1	51.8*	24.5	59.8*	·	57.6*	44.2*	83.2*
Cc1ccc(C(=O)NC2CCN(S(=O)(=O)c3ccccc3F)CC2)cc1	16.0	15.7	-113.6	16.6	-27.8	·	·	·
CCOc1ccc(NS(=O)(=O)c2cc(NC(=O)c3ccc(C)cc3)ccc2Cl)cc1	-147.5	57.0*	7.7	52.7*	-8.5	34.2	66.8*	63.9*
OCCCNc1c2ccccc2nc2ccccc12	17.8	79.1*	-16.1	84.0*	8.1	-23.1	81.9*	43.9*
CCCCCCCCCCn1ccc(=N)cc1	-25.2	85.2*	74.9	75.2*	88.3*	75.0*	90.2*	51.4*
COc1ccc(C(=O)N=c2sc3c(C)ccc(OC)c3n2C)cc1	-298.7	-83.3	-60.4	-29.7	-106.6	·	·	·	697 NFkB conf=-336.6
COc1ccc(N/C=C2\CCc3ccccc3C2=O)cc1	-290.1	-37.4	20.5	-196.6	-83.7	14.4	·	·	697 NFkB conf=-9.3
C(=C\c1nc2ccccc2[nH]1)/c1ccccc1	-442.4	-27.1	-0.5	-104.2	-140.5	·	·	·	697 NFkB conf=-296.1
CCC(CC)NC(=O)CSc1ccc(S(=O)(=O)N2CCCCC2)cn1	-0.4	7.0	9.0	12.8	-5.0	·	·	·
COc1ccc(CCN(C)C(=O)C2CCN(C(=O)Nc3ccccc3)CC2)cc1OC	-14.9	7.9	-1.7	-20.3	-3.6	·	·	·
CCCCN1CCNC[C@H]1Cc1ccc(O)cc1	26.0	4.8	-5.6	-3.0	-1.1	·	·	·

Source: PubChem BioAssay
